Measured values: PubChem BioAssay AID777 (Sanford-Burnham Center for Chemical Genomics, 2007)
In all, about 96,000 compounds went through this assay and about 19,000 (20%) were called active. Not all results are given here. Values without a mark were called inactive.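 Rule for the calls: active = blocking of liver enzyme CYP2C9 beyond about 50% at 5 µM (limit read from the data); inactive = the rest.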

target: Cytochrome P450 2C9 (Homo sapiens) (UniProt P11712); test: blockers of cytochrome P450 2C9 activity – biochemical, luminescence, ADME assay, primary screen (AID 777); conditions: CYP2C9 Supersomes, luciferin-H conversion, at 5 µM, active compounds read high
Sequence (P11712 whole entry, looked up): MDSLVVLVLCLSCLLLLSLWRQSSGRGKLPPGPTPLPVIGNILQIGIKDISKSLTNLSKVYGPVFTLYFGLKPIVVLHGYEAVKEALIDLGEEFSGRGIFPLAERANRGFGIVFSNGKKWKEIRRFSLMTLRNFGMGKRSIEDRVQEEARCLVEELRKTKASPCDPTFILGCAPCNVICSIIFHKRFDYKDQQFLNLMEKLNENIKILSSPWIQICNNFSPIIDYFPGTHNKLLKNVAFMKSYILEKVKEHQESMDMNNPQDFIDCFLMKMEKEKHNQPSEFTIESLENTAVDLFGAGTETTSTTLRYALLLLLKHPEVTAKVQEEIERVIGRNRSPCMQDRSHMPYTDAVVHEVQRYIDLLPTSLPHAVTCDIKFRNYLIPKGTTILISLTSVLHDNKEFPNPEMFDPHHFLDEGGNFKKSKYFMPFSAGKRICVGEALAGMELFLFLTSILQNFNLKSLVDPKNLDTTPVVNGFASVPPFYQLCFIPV

For `FC(F)(F)c1cc(C(F)(F)F)c2ccc(N3CCN(c4ccccc4)CC3)nc2n1`, which inhibition is on record?
Its inhibition is -7.6%.

How did the inhibition turn out when `Cc1nnc(SCC(=O)N2CCN(c3ccccc3)CC2)n1-c1ccccc1` was run?
The inhibition was 1.8%.

`COc1cccc(N2CCN(C(=O)Nc3ccc4c(c3)NC(=O)CO4)CC2)c1` was tested. Which inhibition did it give?
The inhibition was 13%.

Which inhibition does the source give for `COc1ccc(S(=O)(=O)NC2(C(F)(F)F)N=C3SCCN3C2=O)cc1` (configuration not stated) here?
Its inhibition is -5.2%.

`COc1ccc(C2=NO[C@@H]3C(=O)N(Cc4ccccc4)C(=O)[C@H]23)cc1OC` was tested. Which inhibition did it give?
The inhibition was 47%.

Which inhibition does the source give for `COc1ccc(C(=O)Nc2cc(C)ccc2NC(=O)COc2ccccc2)cc1` here?
The inhibition was 6.9%.

How did the inhibition turn out when `Cc1nn(C)c(Oc2ccccc2)c1CCNS(=O)(=O)c1ccc(F)cc1` was run?
The inhibition was 49.8%.

How did the inhibition turn out when `CCCn1c(C)cc(C(=O)COC(=O)c2c(C)nn(-c3ccccc3)c2C)c1C` was run?
Its inhibition is -31.1%.

`COc1ccccc1-c1n[nH]c2c1[C@H](C)CC[C@H]2C(C)C` was tested. Which inhibition did it give?
The inhibition was 36.5%.

`Cc1cccc(N(CC(=O)Nc2ccc(-c3nc4ccc(C)cc4s3)cc2)S(C)(=O)=O)c1` was tested. Which inhibition did it give?
The inhibition was 6.7%.

`CCCNC(=O)CN(Cc1ccccc1F)S(=O)(=O)c1ccc(C)cc1` was tested. Which inhibition did it give?
The inhibition was 74.3% (active).

For `CC(=O)Nc1ccc(N2C(=O)C3C4CC(=O)C(c5ccccc54)C3C2=O)cc1` (configuration not stated), which inhibition is on record?
The inhibition was -8.5%.

With `c1ccc(CCc2nc(-c3ccncc3)no2)cc1` as the compound, how does the inhibition read?
Its inhibition is 93% (active).

`O=C(Nc1cccc2ccccc12)N1CCN(Cc2ccc3c(c2)OCO3)CC1` was tested. Which inhibition did it give?
The inhibition was 38.9%.

How did the inhibition turn out when `O=C(CSCc1c(F)cccc1Cl)NCC1CCCO1` (configuration not stated) was run?
The inhibition was -7.5%.

Which inhibition does the source give for `CS(=O)(=O)Nc1ccc(C(=O)N2CCCC2)cc1` here?
Its inhibition is 17.2%.

With `CC(C)C[C@H](NC(=O)NCCc1ccc(Cl)cc1)C(=O)O` as the compound, how does the inhibition read?
The inhibition was 59.9% (active).

Which inhibition does the source give for `Cc1oc2nc(SCC(=O)NCc3cccnc3)nc(N)c2c1C` here?
The inhibition was 14.4%.

Which inhibition does the source give for `COCCOC(=O)C1=C(C)NC(=O)NC1c1ccc(Cl)cc1` (configuration not stated) here?
The inhibition was -3%.

`Cc1ccc(C(c2sc3nc(C)nn3c2O)N2CCN(c3ccc(F)cc3)CC2)cc1` (configuration not stated) was tested. Which inhibition did it give?
The inhibition was 40.7%.

With `CCC1CCCCN1CCNS(=O)(=O)c1ccc2c(c1)CCN2C(C)=O` (configuration not stated) as the compound, how does the inhibition read?
The inhibition was 15.6%.

How did the inhibition turn out when `Cc1ccc(N2C(=O)S/C(=C/c3cn(C)c4ccccc34)C2=O)cc1` was run?
Its inhibition is -33.6%.

How did the inhibition turn out when `CC(C)C(C)NC(=O)COc1ncnc2ccccc12` (configuration not stated) was run?
The inhibition was 14.1%.

Which inhibition does the source give for `COc1cc(/C=N\NC(=O)C2C(=O)NCC2c2ccccc2)cc(OC)c1O` (configuration not stated) here?
Its inhibition is -9.3%.

How did the inhibition turn out when `CC1CCCN(Cc2nc3c(c(=O)n(C)c(=O)n3C)n2CC(=O)c2ccccc2)C1` (configuration not stated) was run?
Its inhibition is 11.2%.

How did the inhibition turn out when `CC(c1ccco1)N(C(=O)COc1ccccc1[N+](=O)[O-])c1ccccn1` (configuration not stated) was run?
The inhibition was 8.1%.

With `CC(C)c1ccc(NC(=O)NC2CCCCC2)cc1` as the compound, how does the inhibition read?
The inhibition was -33.8%.

How did the inhibition turn out when `CN(CC(=O)NC1CCCCC1)S(=O)(=O)c1cccc2cccnc12` was run?
Its inhibition is -46%.

With `O=C(N/N=C/c1ccsc1)c1cc(O)cc(O)c1` as the compound, how does the inhibition read?
Its inhibition is 5.4%.

How did the inhibition turn out when `Cn1c(SCC(=O)OC2CCCCC2)nnc1-c1ccc(S(=O)(=O)N2CCCC2)cc1` was run?
The inhibition was 7.9%.

How did the inhibition turn out when `O=C(Cn1nnc(-c2ccc3c(c2)OCO3)n1)NCc1ccco1` was run?
The inhibition was 16.6%.

With `Cc1ccc(NC(=O)C2CCCN(S(=O)(=O)c3c(C)noc3C)C2)c(C)c1` (configuration not stated) as the compound, how does the inhibition read?
The inhibition was 8.4%.

With `O=C(Cn1nc(Cc2cccnc2)c2ccccc2c1=O)NCC1COc2ccccc2O1` (configuration not stated) as the compound, how does the inhibition read?
Its inhibition is 66.1% (active).

With `CCc1c(C)c2c(C)[nH]nc2oc1=O` as the compound, how does the inhibition read?
Its inhibition is -66%.

For `O=c1c(F)cn(C2CCCO2)c(=O)n1Cc1ccccc1Cl` (configuration not stated), which inhibition is on record?
The inhibition was 15.2%.

For `CCOc1cccc(C(=O)Nc2cccnc2)c1`, which inhibition is on record?
The inhibition was 4.7%.

For `CC1Cc2ccccc2N1C(=O)Cn1cnc2ccccc2c1=O` (configuration not stated), which inhibition is on record?
Its inhibition is 34.6%.

With `Cc1ccc(NC(=O)NCC(c2cccnc2)N2CCOCC2)cc1` (configuration not stated) as the compound, how does the inhibition read?
The inhibition was 2.5%.

With `CC1(C)NC(=O)N(CCOc2cccc(Oc3ccccc3)c2)C1=O` as the compound, how does the inhibition read?
The inhibition was 62.5% (active).

How did the inhibition turn out when `CN1CCN(c2ccc([N+](=O)[O-])c(Sc3nc4ccccc4[nH]3)c2)CC1` was run?
The inhibition was 52.2% (active).

With `CSc1cccc(NC(=O)C2CCCN2S(=O)(=O)c2ccc3c(c2)CCC(=O)N3)c1` (configuration not stated) as the compound, how does the inhibition read?
Its inhibition is 81.6% (active).

With `CCc1c(-c2ccccc2)nc(N)c(C#N)c1-c1cccs1` as the compound, how does the inhibition read?
The inhibition was 21.7%.

With `Cc1ccc(C)n1-c1ccncc1` as the compound, how does the inhibition read?
The inhibition was 40.5%.

How did the inhibition turn out when `O=C(N/N=C/C=C/c1ccccc1)C1CC1(c1ccccc1)c1ccccc1` (configuration not stated) was run?
The inhibition was 99.5% (active).

How did the inhibition turn out when `Cc1cc2ncn(CCCCOc3ccccc3)c2cc1C` was run?
Its inhibition is 27.5%.

For `COC(=O)CN(c1nc(C)c(Cl)c(OC)n1)S(=O)(=O)c1ccc(C)cc1`, which inhibition is on record?
Its inhibition is 34.3%.

How did the inhibition turn out when `Cc1ccc(N(NC(=O)C(C)(C)O)C(=O)c2ccccc2)cc1C` was run?
Its inhibition is 2.5%.

`CCOC(=O)c1cc(-c2ccc(Cl)s2)nc2c1c(C)nn2C` was tested. Which inhibition did it give?
Its inhibition is 32.3%.

For `Cc1cccn2c(=O)c3cc(C(=O)N4COCC4(C)C)n(C)c3nc12`, which inhibition is on record?
The inhibition was -0.4%.

For `Cc1ccc(OC(=O)c2ccccc2C(=O)OCC(F)(F)C(F)F)cc1`, which inhibition is on record?
Its inhibition is 84.1% (active).

For `CC(C)n1c(SCC(=O)Nc2ccccc2N2CCCCC2)nc2c1c(=O)n(C)c(=O)n2C`, which inhibition is on record?
Its inhibition is 87.2% (active).

For `Cn1c(=O)c2c(nc(SCC(=O)Nc3ccccc3N3CCCCC3)n2C)n(C)c1=O`, which inhibition is on record?
Its inhibition is 93.9% (active).

For `COc1ccc(CN2CC(C(=O)NCCN3CCN(c4ccccc4F)CC3)CC2=O)cc1` (configuration not stated), which inhibition is on record?
Its inhibition is -10.3%.

Which inhibition does the source give for `O=C(c1ccco1)N1CCN(c2cccc(Cl)c2)CC1` here?
The inhibition was 17.6%.

With `COc1ccccc1C(=O)Nc1nc2nc(-c3ccccc3)cc(=O)n2[nH]1` as the compound, how does the inhibition read?
The inhibition was 42%.

`CCc1ccc(Nc2ncc3c(n2)CC(c2ccco2)CC3=O)cc1` (configuration not stated) was tested. Which inhibition did it give?
Its inhibition is 8.9%.

How did the inhibition turn out when `Nc1ccc(-c2sc(N)nc2-c2ccccc2)cc1` was run?
The inhibition was 12.4%.

With `CCOc1cc(S(=O)(=O)NC2CC(C)(C)NC(C)(C)C2)ccc1F` as the compound, how does the inhibition read?
Its inhibition is -1.2%.

`CCOC(=O)C1(S(=O)(=O)c2ccccc2)CCN(Cc2ccccc2)CC1` was tested. Which inhibition did it give?
Its inhibition is 8.3%.

Which inhibition does the source give for `CC1CCCN(C(C(=O)Nc2ccc(C(C)C)cc2)c2ccc3c(c2)OCO3)C1` (configuration not stated) here?
The inhibition was 16.7%.

Which inhibition does the source give for `O=C(/C=C/Sc1ncn[nH]1)c1ccc(Cl)cc1` here?
Its inhibition is 10.9%.

How did the inhibition turn out when `Cc1ccc(F)cc1NC(=O)c1cccc(N(C)C)c1` was run?
Its inhibition is -1.6%.
